Compound activity deposited in PubChem BioAssay by National Center for Advancing Translational Sciences (NCATS).
Only some compounds are listed: those with a hit (about 19% of all), similar ones and a draw of the others.
IL1B secr inh – qHTS for Inhibitors of Inflammasome Signaling: IL-1-beta AlphaLISA Primary Screen. THP-1 LPS/ATP IL-1B secretion, AlphaLISA, 16 h; hits give low values. activity change, % at 57.5 µM. 360,000 tested, 4.7% active; in the data active = activity change below about -50%; inconclusive = mostly about -30% to -49%
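Secreted IL-1B measured by AlphaLISA bead assay after 16 h compound exposure of THP-1 cells; compounds (final up to 57.5 uM) added 1 h before LPS (250 ng/mL) and ATP (1.25 mM) stimulation; lower signal means less secretion.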
TDP1 cell noCPT – qHTS for Inhibitors of human tyrosyl-DNA phosphodiesterase 1 (TDP1): qHTS in cells in absence of CPT; 420,000 tested, 15% active; Potency, µM (top dose mostly 46.2 µM), hits mostly inhibitors; DT40 Tdp1-/- hTDP1 cells, no CPT, ATP luminescence, 48 h; note: nearly all actives have a fitted effect of over 55% in size
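Growth kinetics read by CellTiter-Glo luminescence after ≥48 hr at 37 °C. Cells: DT40 Tdp1-/- stably carrying human TDP1, 400 per well, compound exposure in the absence of CPT (DMSO vehicle).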
HT1080-NT tox – qHTS for induction of synthetic lethality in tumor cells producing 2HG: qHTS for the HT-1080-NT fibrosarcoma cell line | HT-1080-NT fibrosarcoma viability, CellTiter-Glo ATP luminescence, 48 h | Potency, µM (highest dose often 46.1 µM), usual class: cytotoxic | 360,000 tested, 1.6% active | AID 686970, 2013;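 note: NT is the 2HG producing partner of a matched IDH1 knockdown line; nearly all actives have a fitted effect of over 55% in size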
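Viability by CellTiter-Glo luminescence after 48 h compound exposure at 37C of HT-1080-NT cells (750/well, RPMI, 5% FBS). % activity scaled between DMSO wells and medium-only wells, then curve-fitted and categorized by curve class.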
TDP1 cell CPT – qHTS for Inhibitors of human tyrosyl-DNA phosphodiesterase 1 (TDP1): qHTS in cells in presence of CPT; chicken DT40 Tdp1-/-;hTDP1 cells + 20 nM CPT, ATP luminescence, 48 h; Potency, µM (series often up to 46.2 µM), actives largely listed as inhibitors; 420,000 tested, 12% active; note: nearly all actives have a fitted effect of over 55% in size
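Chicken DT40 Tdp1-/- cells stably complemented with human TDP1 were seeded at 400 cells/well in medium containing 20 nM camptothecin, exposed to pin-transferred compounds, and grown at 37 °C for at least 48 hr. Viability was read as ATP luminescence.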
HT1080 IDH1KD tx – qHTS for induction of synthetic lethality in tumor cells producing 2HG: qHTS for the HT-1080-IDH1KD cell line; 360,000 tested, 2% active; HT-1080 IDH1 knockdown viability, ATP luminescence, 48 h; AID 686971, 2013; Potency, µM (highest dose often 46.1 µM), usual class: cytotoxic
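Luminescent ATP read-out (CellTiter-Glo, 10 min at room temperature) after 48 h compound exposure at 37 °C gave viability of IDH1-knockdown HT-1080 cells. Activity was normalised to DMSO and cell-free wells, then fitted as concentration-response curves.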
uPA generation – qHTS for Inhibitors of Cell Surface uPA Generation; Potency, µM (series often up to 38.3 µM), hits mostly inhibitors; 330,000 tested, 0.31% active; cell surface uPA generation assay, qHTS; active = well fitted inhibition curve with a large enough effect; inconclusive = small, poorly fitted or top-dose-only effect; inactive = no such curve, though single readings can be large or run the other way; tested in mouse RAW 264.7 cells; note: nearly all actives have a fitted effect of over 55% in size
A number is an active result; . = inactive; ? = inconclusive; / = not tested or not shown. Unless noted, calls come from the whole dose curve; as a rule, active = well fitted curve in the direction sought with a large enough effect; inconclusive = small, poorly fitted or top-dose-only effect, or another doubt; inactive = no such curve, though single readings can be large; an effect the other way counts as inactive or inconclusive.

SMILES | IL1B secr inh | TDP1 cell noCPT | HT1080-NT tox | TDP1 cell CPT | HT1080 IDH1KD tx | uPA generation
Cn1c(=O)n(C)c2cc(S(=O)(=O)NCc3ccccc3)ccc21 | . | ? | . | ? | . | .
COC(=O)c1ccc(C(=O)O)nc1 | . | . | . | . | . | .
CCCNC(=O)c1cc(C2CCCCN2S(=O)(=O)c2ccccc2)on1 (stereo not drawn) | . | ? | . | . | . | /
CCOC(=O)N1CCC(NC(=O)c2cccc3c2C(=O)N(c2ccc(OC)cc2)C3)CC1 | . | ? | . | 15µM | . | .
COc1cc(/C=C2\N=C(C)OC2=O)cc(Cl)c1OC(C)=O | . | ? | . | 15µM | . | .
CSc1ccccc1OCc1cc(C(=O)N[C@H]2CCCCNC2=O)no1 | . | . | . | ? | . | .
CCCCCCCCN1C(=O)[C@H](CC(=O)N2CCN(C(=O)OCC)CC2)C[C@@]2(C(=O)OC)CC(C)(C)CC=C12 | . | 13µM | ? | 13µM | ? | /
COc1cccc(-n2c(SCC(=O)NC3CC3)nc3ccccc3c2=O)c1 | . | ? | . | . | . | /
Cc1cccc(Sc2c([N+](=O)[O-])ncn2C)n1 | . | . | . | . | . | .
Cc1noc(C)c1C(=O)N1CCC2(CC1)CN(Cc1cc(C(F)(F)F)cc(C(F)(F)F)c1)C2 | / | . | / | . | / | /
COc1ccc(N2CC(C(=O)Nc3ccc(S(=O)(=O)Nc4nccs4)cc3)CC2=O)c(OC)c1 (stereo not drawn) | . | . | . | . | . | .
O=C(NC1CCCCC1)C1CC(=O)N(Cc2ccccc2)C1 (stereo not drawn) | . | . | . | . | . | .
O=S(=O)(c1ccc(NC(=S)N/N=C/c2cccc(Oc3ccccc3)c2)cc1)N1CCOCC1 | . | ? | . | . | . | .
Cc1cccc(CCN(C(=O)c2csnn2)C(C(=O)NC2CCCC2)c2ccco2)c1 (stereo not drawn) | -85.4 | 16.4µM | . | 14.6µM | . | .
Cc1[nH]nc2c1C(=O)CCC2 | . | 18µM | . | 23µM | . | .
CC1Cc2ccccc2N1C(=O)CCS(=O)(=O)c1ccc2c(c1)NC(=O)CS2 (stereo not drawn) | . | ? | . | 23µM | . | .
CCOC(=O)Cc1cc(-c2ccc(OC)cc2)nc2ccc3ccccc3c12 | . | ? | . | 18µM | . | .
COC(=O)C1=CN(c2ccc(C(C)(C)C)cc2)C(N)=C(C#N)C1c1ccc(OC)cc1 (stereo not drawn) | . | ? | . | ? | . | /
CSc1ccc(C2c3c(oc4cc(C)cc(C)c4c3=O)C(=O)N2CCO)cc1 (stereo not drawn) | / | 23µM | / | ? | / | /
CCC(Cn1nnc2ccccc2c1=O)NC(=O)Nc1cc(C)cc(C)c1 (stereo not drawn) | / | ? | / | . | / | /
Clc1ccc(-c2cc3ccccc3nc2N2CCCC2)cc1 | . | 18µM | . | ? | . | .
CCOc1ccc(N(CC)S(=O)(=O)N2CCCC(C(=O)NCCc3ccccc3OC)C2)cc1 (stereo not drawn) | / | ? | / | 21µM | / | /
CCOc1ccc(OCC)c(NC(=O)CN(c2ccc(C)cc2)S(=O)(=O)c2c(C)noc2C)c1 | . | 23.1µM | . | ? | . | .
COc1ccc2c(c1)c1c(c(=O)n(-c3ccccc3)c(=O)n1CC(=O)Nc1ccc(F)cc1)n2C | / | . | / | . | / | /
COc1cc(CC(=O)OCC(=O)NCc2ccco2)cc(OC)c1OC | . | . | . | . | . | .
SMILES | IL1B secr inh | TDP1 cell noCPT | HT1080-NT tox | TDP1 cell CPT | HT1080 IDH1KD tx | uPA generation
COc1ccc(-c2cc(C(=O)Nc3cccc(S(=O)(=O)NCc4ccco4)c3)c3ccccc3n2)cc1OC | ? | 6.5µM | . | 10µM | . | .
CC(C)COc1cccc(C(=O)Nc2cc(S(=O)(=O)N3CCOCC3)ccc2N2CCCC2)c1 | / | 21µM | . | ? | . | .
CCn1c(COc2ccc(Cl)cc2)nnc1SC1CCc2ccccc2C1=O (stereo not drawn) | . | 21µM | . | ? | . | .
Cc1ccc(-n2nc3c(=O)n(CCCC(=O)NC4CCC(C)CC4)nc(C)c3c2C)cc1 (stereo not drawn) | . | ? | . | ? | . | .
COc1ccc(C(O)c2cnc(C)n2Cc2ccccc2)cc1 (stereo not drawn) | . | 18.4µM | . | ? | . | /
O=C1CN(C(=O)c2cc3ccccc3oc2=O)C(c2ccc(F)cc2)c2cc(F)ccc2N1 (stereo not drawn) | . | . | . | ? | . | .
CC[C@@H]1[C@H]2CCCC(=O)N3CC[C@@H](C[C@@H]1Nc1ccccc1)[C@@H]23 | . | 17.8µM | ? | ? | . | .
CCOC(=O)Cc1cc(-c2ccc(F)cc2)nc2ccc3ccccc3c12 | . | 29µM | . | ? | . | .
Cc1ccc(S(=O)(=O)N(CCc2ccccc2)CC(=O)Nc2cc(C)ccc2C)cc1 | / | 16.4µM | / | ? | / | /
CCOC(=O)c1ccc(NC(=O)c2cc(=O)c3cc(CC)ccc3o2)cc1 | / | . | / | . | / | /
COC(=O)c1cc(S(=O)(=O)NCCN2CCOCC2)cn1C | . | . | . | . | . | .
COc1ccccc1CN1CCCC(CN(CCN(C)C)C(=O)C2CCCC2)C1 (stereo not drawn) | -52 | . | . | . | . | .
COc1cccc(CNC(=O)CCC2CCCN(C(=O)c3cc4ccccc4o3)C2)c1 (stereo not drawn) | -90.4 | 13µM | . | ? | . | .
COc1cc(OCc2ccccc2)c(CC(=O)O)c([N+](=O)[O-])c1 | . | . | . | . | . | /
Cc1ccc(-c2nc(Nc3cccc(O)c3)c3ccccc3n2)cc1 | ? | 23.1µM | ? | 20.6µM | . | .
CCOc1ccccc1-n1nnnc1SCC(=O)N(C)C1CCS(=O)(=O)C1 (stereo not drawn) | . | . | . | . | . | /
O=C(Nc1ccc(F)c(Cl)c1)N1CCN2CCCCC2C1 (stereo not drawn) | / | . | / | . | / | /
Cc1nc2cc(Cl)ccc2c(=O)n1Cc1ccncc1 | . | . | . | . | . | .
CC1Cc2nc(SCC(=O)Nc3nccs3)n(Cc3ccccc3)c(=O)c2S1 (stereo not drawn) | . | ? | . | 20.6µM | . | .
CCN(Cc1nc2ccccc2c(=O)[nH]1)C(=O)c1cccc(S(=O)(=O)N2CCc3ccccc32)c1 | . | 16µM | . | ? | . | .
C=CCNc1oc(-c2cccc(F)c2)nc1C#N | / | / | / | / | / | .
O=C1c2oc3ccc(Cl)cc3c(=O)c2C(c2cccc(Br)c2)N1CCO (stereo not drawn) | . | ? | . | 26µM | . | .
Cc1cc(S(=O)(=O)NCCc2csc(-c3cccc(F)c3)n2)ccc1F | / | 1.3µM | / | ? | / | /
